In ChEMBL document CHEMBL3988442, “University of Dundee, Small-Polar-MMV Screening Library” (2021):
Among all 48,000 compounds or so, about 13,000 (27%) showed an effect of 50% or more. Some of the results follow.

tested on: Wolbachia pipientis; assay: Anti-Wolbachia Cell-Based Screen; type: functional; parameters: scale not given: in the data most compounds retested in dose-response had high values; conditions: 5 µM

Structure (SMILES) | Percent Effect [%]
CCOc1cc(CN2CCCC2)ccc1Oc1cccc(C#N)n1 | -4.025
Cc1ccc(C(=O)Nc2cccc3c2C(=O)NC3)c(C)n1 | -2.739
O=C(Nc1ccccc1OC(F)F)C1=NN(c2ccccc2)C(=O)CN1 | 6.158
CC(C)c1nccn1C1CCCN(C(=O)c2ccsc2)C1 (stereo not given) | -9.917
CNC(=O)[C@@H]1C[C@@H](N)CN1Cc1ccc2cccc(OC)c2n1 | -0.1513
COCC1CN(Cc2cc(C)on2)Cc2cn(CC3CC3)nc21 (stereo not given) | -5.451
CCC(C(=O)NCCc1nc(C)cc(C(F)(F)F)n1)n1cccn1 (stereo not given) | 110
O=C1CC2(CCN(CCCF)CC2)CN1Cc1cc(F)cc(F)c1 | 93.67
O=C(O)C(F)(F)F.O=C(c1ccno1)N1CCc2ncnc(-c3ccncc3)c2CC1 | 111.4
Cc1cc(C)n2nc(C(=O)N3CCCC4(CCOC4)C3)cc2n1 (stereo not given) | -5.928
O=C(Nc1ccccc1)C1CN(Cc2ccsc2)CC12CCOCC2.O=C(O)C(F)(F)F (stereo not given) | 4.234
Cn1ccnc1CN1CCN(Cc2cc(C#N)ccc2F)CC1 | 0.8662
O=C([C@H]1COC[C@H]2CN(C3CCOCC3)C[C@H]21)N1CCCCO1 | 5.01
CC(C)CC(=O)Nc1ccc2c(c1)ncn2CC(=O)NCCN(C)C | 122
O=C(NC1CCC1)[C@@H]1CCO[C@@H]2CCN(C3CCCC3)C[C@@H]21.O=C(O)C(F)(F)F | -2.811
CN(C)C(=O)COC[C@]12COC[C@H]1CN(CC1CCC1)C2.O=C(O)C(F)(F)F | -8.978
Cc1ccc(S(=O)(=O)NCCNC(=O)c2cncnc2C)cc1 | 2.217
Cn1cnc(S(=O)(=O)NCCCN2CCOCC2)c1Cl | -0.729
COc1ccc(C(C)NCCc2ccc(NC(C)=O)cc2)c(OC)c1 (stereo not given) | 110.9
Cc1cccnc1N1CCN(C(=O)C(C)n2ccnc2C(C)C)CC1 (stereo not given) | -23.9
O=C(c1cccnc1)N1CCc2[nH]nc(Nc3ccccc3)c2C1 | 125.3
COCCN(Cc1ccc(C)o1)C(=O)Nc1nnc2ccccn12 | -21.85

Structure (SMILES) | Percent Effect [%]
COc1ccc(-c2n[nH]c(C)c2CC(=O)NCCN2CCOCC2)cc1 | 95.82
CC(CO)(NC(=O)Nc1nnc(C2CC2)s1)C1CCCCC1 (stereo not given) | -9.055
O=C(NCC1(CO)CC1)c1ccccc1Br | -13.86
N#Cc1c(Cl)nsc1N1CCN(CC2CCCCC2)CC1 | 3.475
COCC(=O)NC[C@]1(O)CN(Cc2ccc3c(c2)OCCO3)C[C@H]1O | 114.3
COc1ccc(F)cc1C[S+]([O-])CC(=O)NCc1ccccc1C (stereo not given) | 4.028
CC(C)c1ccc(O)c(C(=O)NC2CCN(c3ncccn3)CC2)c1 | 6.653
FC(F)(F)CN1CCC(CCNc2ncccn2)CC1 | -5.19
COC(=O)N1CCC(Nc2cccc(F)c2C(C)=O)C1 (stereo not given) | 18.09
CCCc1n[nH]c(C2CN(CCNC3CCCCC3)CCO2)n1 (stereo not given) | 8.814
O=C(NC1CC1)[C@H]1C[C@H]2OCC[C@H]2N(Cc2cccc3ccccc23)C1.O=C(O)C(F)(F)F | -4.229
O=C(CSc1ccc2c(c1)OCCO2)NS(=O)(=O)c1ccccc1 | -10.89
O=C(Cn1cccc2oc(=O)nc1-2)NCC1Cc2ccccc2O1 (stereo not given) | -3.762
O=C(CCc1ccc(Br)cc1)NCc1nnc[nH]1 | -10.7
CN(Cc1ccc(F)cc1)[C@@H]1CN(S(C)(=O)=O)C[C@H]1O | 89.96
CS(=O)(=O)N1CC[C@@H]2[C@@H]1CCN2Cc1ccc2c(c1)OCO2.O=C(O)C(F)(F)F | -17.32
CC(C)OCc1ncn2c1CN(CCO)CCC2.O=C(O)C(F)(F)F | -4.222
COCCCNC(=O)Cc1nc(-c2ccncc2)n[nH]1 | 100.9
CCc1nc(CSCc2csc(CS(C)(=O)=O)n2)cs1 | 115
O=C(c1csc(-c2nnc[nH]2)n1)N1CCCCC1Cn1cccn1 (stereo not given) | 114.8
Cc1[nH]ccc1C(=O)N1CCC(c2nnc(Cn3cccn3)n2C)CC1 | -8.959
Cc1c(NC(C)C(C)C)cccc1C(=O)NCc1nccn1C (stereo not given) | -7.954

Structure (SMILES) | Percent Effect [%]
CCOCC(O)CN1CCN(C(=O)c2cccnc2OC)CC1 (stereo not given) | -8.967
COc1ccccc1CNC(=O)C(C)N1CC(n2cc(C)cn2)C1 (stereo not given) | -24.87
COc1ccccc1OC1CCN(c2nc(N)nc3[nH]cnc23)CC1 | -23.58
CCCN(C)c1ccc(C(=O)NCc2ccnc(C)n2)cc1 | 14.15
CC(NC(=O)CN1C=Nc2ccccc2S1(=O)=O)c1ccccc1 (stereo not given) | 1.961
CCC(C(=O)NCc1nc(C)cc(C(F)(F)F)n1)n1cccn1 (stereo not given) | 86.37
CCOCC(=O)N1Cc2nccn2CC(CN2CCCC2)C1.O=C(O)C(F)(F)F (stereo not given) | -4.064
CCOc1ncccc1CNS(=O)(=O)N1CCOCC1 | -0.8612
Cn1cccc1C(=O)N1CCCCC12CC(=O)N(c1cccnc1)C2.O=C(O)C(F)(F)F (stereo not given) | -1.407
COC(=O)CCCNC(=O)N1CCc2c(F)ccc(F)c2C1 | -9.292
O=C(Nc1cccc(OC(F)F)c1)C1CN(S(=O)(=O)C2CC2)C1 | 10.08
CC(C)Cc1cc(CNC(=O)C2CCCN(Cc3ccco3)C2)no1 (stereo not given) | -2.049
N#Cc1cc(F)c(NCCCOCC2CCOC2)c(F)c1 (stereo not given) | -9.574
COc1ccc(F)c(CN2CCCC3(CCN(C(=O)CSC)C3)C2)c1 (stereo not given) | -11.54
COc1cccc(OCC2CCCN(C(=O)c3cc(C)n[nH]3)C2)c1 (stereo not given) | -67.83
CCC(CC)c1cc(CNC(=O)N2CCC(CO)CC2)on1 | 3.231
CCNC(=O)C1CCN(c2cc(CC)nc3ccnn23)C1 (stereo not given) | -6.245
Cn1cccc1-c1nnc(C2(c3ccc4c(c3)OCO4)CCOCC2)o1 | -12.47
COc1ccc2c(ccn2CC(=O)N2CCCC2c2cnn(C)c2)c1 (stereo not given) | 0.9225
O=C(O)C1CN(Cc2cccc(-c3ccccn3)c2)CCO1 (stereo not given) | 102.3
CN(C)CCn1ccnc1C1CCCN(C(=O)CCc2cccnc2)C1 (stereo not given) | -16.88
